# High-throughput results from PubChem.
# This excerpt belongs to a sample that is enriched for hits.
# ST2 inh = inhibitors of human ST2 (IL1RL1) binding to IL-33; Q01638; AlphaLISA ST2-Fc/biotin-IL-33 interaction, 1 h; inhibition, % for hits at 17 µM; hit rate 2.3% among 78,000; AID 1259354; in the data active = inhibition above about 30%
# Target sequence (Q01638 whole entry, looked up): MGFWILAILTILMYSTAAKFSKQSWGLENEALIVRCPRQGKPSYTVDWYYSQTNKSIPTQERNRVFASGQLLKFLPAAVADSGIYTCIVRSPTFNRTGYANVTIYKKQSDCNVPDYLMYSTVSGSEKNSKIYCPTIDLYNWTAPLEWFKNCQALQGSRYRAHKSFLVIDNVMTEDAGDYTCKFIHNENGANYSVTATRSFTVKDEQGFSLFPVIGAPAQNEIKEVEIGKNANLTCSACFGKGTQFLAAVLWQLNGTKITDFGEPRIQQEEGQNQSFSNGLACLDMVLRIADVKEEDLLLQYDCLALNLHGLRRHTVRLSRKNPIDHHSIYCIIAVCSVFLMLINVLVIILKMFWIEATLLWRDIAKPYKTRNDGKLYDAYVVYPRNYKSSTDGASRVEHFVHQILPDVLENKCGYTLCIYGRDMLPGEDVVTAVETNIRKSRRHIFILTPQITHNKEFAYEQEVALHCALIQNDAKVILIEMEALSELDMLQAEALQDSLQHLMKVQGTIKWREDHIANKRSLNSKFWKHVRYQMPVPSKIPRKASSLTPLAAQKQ
# Starred values were filed as active, the others as inactive; i = inactive; ! = repeats disagree.
SMILES,ST2 inh
Cc1ccc(CN2CCCN(S(=O)(=O)c3ccc(Br)s3)CC2)cc1,35%*
CC(=O)C1=NN(c2ccccc2)C2C(=O)N(c3ccc(C)cc3)C(=O)C12 (stereo not drawn),i
CCOC(=O)N1CCC(Nc2nncc(-c3ccccc3)n2)CC1,i
CC(=O)N1CCC(N2C[C@H](O)C[C@H]2c2nc(CS(=O)(=O)c3ccc(F)cc3)no2)CC1,i
COc1ccc(NC(=O)NC[C@H]2O[C@@H](CO)[C@@H](O)[C@H]2N2CCOCC2)cc1,i
CC1CC(C)CN(C(=O)CN2C(=O)c3ccccc3S2(=O)=O)C1 (stereo not drawn),i
COc1ccc(NS(=O)(=O)c2ccc(NC(=O)COc3ccccc3)cc2)cc1,i
O=C(c1cccc2ccccc12)N1CCN(c2nc3ccccc3s2)CC1,i
CC(=O)Nc1ccc(S(=O)(=O)Nc2ccc(C(F)(F)F)cc2[N+](=O)[O-])cc1,i
N#Cc1c(N)n(-c2ccc(C(=O)O)cc2)c2nc3ccccc3nc12,36%*
O=[N+]([O-])c1ccc(-c2nnc(S)n2-c2ccccc2)cc1,i
O=C(c1cn[nH]c1-c1ccccc1)N1CCc2c(nc[nH]c2=O)C1,i
CCN(CC)c1ccc(C=Nc2ccc(OC)cc2OC)c(O)c1,35%*
CCCc1ncncc1C(=O)N1CCCC2(CC1)CN(C)C(=O)O2 (stereo not drawn),i
Cc1nn(C(=O)c2cccs2)c(C)c1Sc1ccc(Cl)cc1,i
O=C1CC(c2ccc(F)c(Br)c2)c2ccc3ccccc3c2N1 (stereo not drawn),i
Oc1c(Br)cc(C=Nc2ccc(N3CCOCC3)cc2)c(O)c1Br,52%*
O=C(Nc1ccc(-c2nc3ncccc3o2)cc1)c1cccnc1,i
O=C(Nc1cccc(Cl)c1)c1cccc([N+](=O)[O-])c1,92%*
CN(C)c1ccc(C(=O)NC[C@H]2O[C@@H](CC(=O)NCCN3CCOCC3)[C@H](O)[C@@H]2O)cc1,i
CCOC(=O)c1c(NC(=O)c2ccc(Cl)s2)sc2c1CCN(C)C2,i
CC1(C)CC(=O)C2=C(C1)Nc1ccccc1N(C(=O)Cc1ccc(Cl)cc1)C2c1cccnc1 (stereo not drawn),40%*
Cc1ccc(CNS(=O)(=O)c2ccc(Br)s2)cc1,i
O=C1c2ccccc2-c2ccc(Br)cc21,32%*
CCN(CC)CCNC(=O)c1ccc2c(c1)N(Cc1cc(C)ccc1C)C(=O)CS2,i
SMILES,ST2 inh
COc1cccc(-c2ncnn2-c2sc3c(c2C#N)CCCCC3)c1OC,i
CC(=O)Oc1ccc2c(=O)c(-c3csc(-c4ccccc4)n3)coc2c1,i
CCOC(=O)C(C)(C)Sc1nc2c(c(=O)n1-c1ccc(OCC)cc1)SCC2,43%*
COc1ccc(C(=O)N2CCCc3ccccc32)cc1,i
CN1CCCn2nc(C(=O)NCCc3cnn(-c4ccccc4)c3)cc2C1,i
CC(C)(NC(=O)c1cccs1)C(=O)NCC(O)c1ccccc1 (stereo not drawn),i
CN(CCCNC(=O)C1CCCN1c1nnc(N2CCCC2=O)s1)C1CCCCC1 (stereo not drawn),i
CCOC(=O)C1(Cc2ccccc2Cl)CCN(C(=O)c2cccs2)CC1,i
O=C(O)CN=C(NS(=O)(=O)c1ccccc1)c1ccc(F)cc1,i
CN(CC1CCCN1C)c1ccnc(C(=O)NCc2cccnc2)c1 (stereo not drawn),i
COc1ccc(CN[C@H]2[C@H](O)[C@@H](N(C)CCN(C)C)[C@@H]3OC[C@H]2O3)cc1,i
Cc1ccc2ccc(C(Nc3ccccn3)c3ccc(N(C)C)cc3)c(O)c2n1 (stereo not drawn),41%*
O=S(=O)(Cc1ccccc1)NCc1nc2cccnc2n1Cc1ccccc1,i
CCCCN(C)c1ncnc(N)c1[N+](=O)[O-],i
Cc1ccccc1C1=N/C(=C\c2cccc(F)c2)C(=O)O1,i
O=C(Cc1ccccc1)Nc1nnc(N=Cc2ccc([N+](=O)[O-])s2)s1,i
O=C(CCn1cc(Cl)cn1)NC1CCC(n2cnnc2)CC1 (stereo not drawn),i
COc1ccc(C(=O)Nc2nc(-c3cc(Cl)sc3Cl)cs2)cc1OC,i
CC(C)(C)CC(=O)Nc1ccc([N+](=O)[O-])cc1,i
Cc1n[nH]c(C)c1S(=O)(=O)N1CCC(C(=O)N2CCN(c3ccccn3)CC2)CC1,i
CCCCOC(=O)C1=C(C)Nc2ncnn2C1c1ccccc1F (stereo not drawn),i
O=c1c2c3c(sc2n(Cc2cc(=O)n4ccccc4n2)c(=O)n1Cc1ccccc1)CCCC3,i
COc1ccc(C2SCC(=O)N2c2ccccc2)cc1 (stereo not drawn),i
Cc1cc(Nc2ccc(O)cc2)n2c(nc3ccccc32)c1C#N,33%*
CCOc1ccccc1N1CCN(Cc2cc3c(cc2[N+](=O)[O-])OCO3)CC1,30%*
SMILES,ST2 inh
O=C(Nc1ccsc1)N[C@H]1C[C@H]2C(=O)NC[C@@H](CCC(=O)N3CCN(c4ccccn4)CC3)N2C1,52%*
COc1ccc(C(=O)Nc2ccc(N3CCCC3)cc2)cc1OC,35%*
CCOC(=O)CCNC(=O)N1CCOC(CCN(C)C)C1 (stereo not drawn),i
Cc1ccn2c(NC(=O)c3ccccc3F)c(-c3ccccc3)nc2c1,i
COc1ccc(/C=C2/SC(N3CCN(C)CC3)=NC2=O)cc1OC,i
CCOc1ccc(-c2csc(-c3cc4cccc(OC)c4oc3=O)n2)cc1,i
CCSc1nnc(NC(=O)C(F)(F)F)s1,i
CCOC(=O)c1c(NC(C)=O)sc2c1CCN(Cc1ccccc1)C2,i
Cc1cc(NC2CCCCC2)nc(-c2ccccc2O)n1,i
COc1ccc(N=Cc2cc(Br)cc(Br)c2O)c(OC)c1,i
CSc1nc2c(c(=O)[nH]1)C(c1ccc(Cl)cc1)C1=C(CCCC1=O)N2 (stereo not drawn),i
Cc1cccc(Cn2c(=O)n(CCC(=O)NCc3ccccc3)c(=O)c3sccc32)c1,i
O=C(NCCC(c1ccccc1)c1ccccc1)C1CC12CCN(C(=O)c1ccc[n+]([O-])c1)CC2 (stereo not drawn),34%*
Cc1ccc(S(=O)(=O)NCC(c2cccnc2)N2CCN(c3ccccc3F)CC2)cc1 (stereo not drawn),i
OCc1ccc(CN2CCC(n3cc(-c4cccnc4)nn3)CC2)o1,i
O=C(NCc1ccco1)c1cccn2c(=O)c3cc4ccccc4cc3nc12,i
O=C(C1CC1)N1CCc2cc(S(=O)(=O)N3CCc4ccccc4C3)ccc21,i
O=C(NCc1ccccc1)c1cccc(OC2CCN(C3Cc4ccccc4C3)CC2)c1,i
COc1ccc(/C=c2\sc3n(c2=O)CN(c2ccc(C(C)=O)cc2)CN=3)cc1,i
Cc1ccc(C(=O)c2ccccc2C(=O)O)c(C)c1,i
COCC(=O)N[C@H]1C[C@H]2C(=O)NC[C@@H](CCC(=O)N3CCN(c4ccccn4)CC3)N2C1,51%*
COc1ccc(S(N)(=O)=O)cc1,i
Cc1ccc2c(C(=O)CN3CCOCC3)c(C)[nH]c2c1,32%*
O=C(O)c1ccc(C2CCN(Cc3cccc(-n4cccn4)c3)C2)cc1 (stereo not drawn),i
Cc1ccc(C(=O)Nc2cccc([N+](=O)[O-])c2)cc1Cl,i
